# Results filed as inconclusive are left out. A call without a number means that no potency is given here. Unmarked numbers belong to inactive results. The source made the active and inactive calls. Unless noted, calls come from the whole dose curve; as a rule, active = well fitted curve in the direction sought with a large enough effect; inconclusive = small, poorly fitted or top-dose-only effect, or another doubt; inactive = no such curve, though single readings can be large; an effect the other way counts as inactive or inconclusive. Where a SMILES comes first, the peptide text is derived from it. [ ]: non-standard residue; d: D form. pGlu = O=C1CC[C@@H](C(=O)O)N1
# Experiments:
# [1] = qHTS to identify inhibitors of the type 1 interferon - major histocompatibility complex class I in skeletal muscle: primary screen against the NCATS Pharmaceutical Collection (AID 1347407);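 note: luminescence of HiBiT knocked into endogenous HLA-B as interferon-induced MHC class I level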; note: potency is the fitted concentration of half-maximal effect
# Method in brief: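 Immortalized human myoblasts (C25cl48) with HiBiT knocked into endogenous HLA-B*08:01 were stimulated with 4 ng/ml IFN-beta and treated with compounds (8-point, 1:5, top 46 uM final) for 24 h at 37 C; HiBiT lytic luminescence read.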
# [2] = target: Protein phosphatase 1D (Homo sapiens) (UniProt O15297); test: RapidFire Mass Spectrometry qHTS Assay for Modulators of WT P53-Induced Phosphatase 1 (WIP1) (AID 1347424);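 note: amount of dephosphorylated VEPPL-S-QETFS peptide product formed by WIP1; series mostly up to about 63 µM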
# Method in brief: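 RapidFire mass spectrometry measured dephosphorylated peptide after 5 min room-temperature reaction of 2 uM VEPPL-pS-QETFS with 10 nM WIP1 (50 mM Tris-HCl pH 7.5, 30 mM MgCl2, 0.1 mM EGTA, BSA), following 1 hr compound preincubation; 1 uM isotope-labelled product standard.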
# [3] = target: Protein phosphatase 1D (Homo sapiens) (UniProt O15297); test: Rhodamine-PBP qHTS Assay for Modulators of WT P53-Induced Phosphatase 1 (WIP1) (AID 1347425)
# Method in brief: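 WIP1 (5 nM final) was preincubated with compound for 1 hour at room temperature. It then dephosphorylated 10 uM VEPPL-pS-QETFS peptide in Tris-HCl pH 7.5 with 30 mM MgCl2. Released Pi was detected by 10 uM Rh-PBP fluorescence (ex 525/em 598 nm) read at 1-min intervals for 11 min, as delta f1 - f0.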
# [4] = Primary qHTS for inhibitors of La Crosse Virus (LACV) - induced cell death in SH-SY5Y cells (AID 1508616);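 note: top concentration of the series differs between compounds; higher means more rescue of cells from virus-induced death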
# Method in brief: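 Cytopathicity rescue screen: compounds pinned onto SH-SY5Y cells, which are then infected with LACV (MOI 0.01) and held 6 days at 37C. Percent activity is scaled between infected DMSO control and uninfected DMSO control.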
# [5] = target: Calcium and integrin-binding protein 1 (Homo sapiens) (UniProt Q99828); test: Primary qHTS for Identification of Calcium Integrin Binding Protein 1 (CIB1) Competitor (AID 1508620);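 note: GST tagged CIB1 binding a fluorescein labelled alphaIIb integrin peptide tracer; top concentration of the series differs between compounds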
# Method in brief: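 CIB1-GST (1 uM final) and compound incubated 15 min at room temperature before adding FITC-alphaIIb peptide tracer (100 nM final). Competition for binding read by fluorescence polarization (ex 480, em 540) after another 15 min at room temperature.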
# [6] = Primary qHTS for small molecule stabilizers of the endoplasmic reticulum resident proteome: Secreted ER Calcium Modulated Protein (SERCaMP) assay (AID 1508630)
# Method in brief: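 The SH-SY5Y reporter protocol was run at 3 concentrations up to 38.3 uM (primary) or 11 concentrations (follow-up): 16 h compound, 100 nM thapsigargin for 4 h, then extracellular luciferase luminescence.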
# [7] = Confirmatory qHTS for small molecule stabilizers of the endoplasmic reticulum resident proteome: Secreted ER Calcium Modulated Protein (SERCaMP) assay (AID 1508628); note: series mostly up to about 76 µM; nearly all actives have a fitted effect of over 40% in size
# Method in brief: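 GLuc-SERCaMP-expressing SH-SY5Y cells, pretreated 16 h with compound, are challenged with thapsigargin to empty ER calcium stores; after 4 h, coelenterazine is added directly to the medium and luminescence is imaged.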
# [8] = Cell Viability qHTS for small molecule stabilizers of the endoplasmic reticulum resident proteome (AID 1508629); details: cell viability counter-screen, 100 nM thapsigargin for final 4 h;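 note: human SH-SY5Y neuroblastoma cells carrying the GLuc-SERCaMP reporter; compound exposure about 46 h in total before the viability read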
# [9] = A High-Content qHTS Against Drug Library for the Identification of Small Molecules that Inhibit DYT1 Early Onset Primary Dystonia-Associated Cell Pathology (AID 1645839; calls by dose curve; note: series mostly up to about 46 µM)
# Method in brief: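 High-content imaging quantified EGFP-TorsinA mislocalization in HEK293-derived cells inducibly expressing DYT1 mutant torsinA, after 48 h exposure to compound given together with tetracycline induction. Cell count served as a toxicity channel alongside %pathology.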
# Calcium and integrin-binding protein 1 (Homo sapiens), sequence (Q99828 whole entry, looked up): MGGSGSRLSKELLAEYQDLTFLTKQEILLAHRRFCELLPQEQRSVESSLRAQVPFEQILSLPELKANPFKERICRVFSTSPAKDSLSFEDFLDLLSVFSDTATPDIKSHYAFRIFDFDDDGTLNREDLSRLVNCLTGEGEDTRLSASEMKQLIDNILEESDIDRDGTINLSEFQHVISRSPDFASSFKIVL
# Protein phosphatase 1D (Homo sapiens), sequence (O15297 whole entry, looked up): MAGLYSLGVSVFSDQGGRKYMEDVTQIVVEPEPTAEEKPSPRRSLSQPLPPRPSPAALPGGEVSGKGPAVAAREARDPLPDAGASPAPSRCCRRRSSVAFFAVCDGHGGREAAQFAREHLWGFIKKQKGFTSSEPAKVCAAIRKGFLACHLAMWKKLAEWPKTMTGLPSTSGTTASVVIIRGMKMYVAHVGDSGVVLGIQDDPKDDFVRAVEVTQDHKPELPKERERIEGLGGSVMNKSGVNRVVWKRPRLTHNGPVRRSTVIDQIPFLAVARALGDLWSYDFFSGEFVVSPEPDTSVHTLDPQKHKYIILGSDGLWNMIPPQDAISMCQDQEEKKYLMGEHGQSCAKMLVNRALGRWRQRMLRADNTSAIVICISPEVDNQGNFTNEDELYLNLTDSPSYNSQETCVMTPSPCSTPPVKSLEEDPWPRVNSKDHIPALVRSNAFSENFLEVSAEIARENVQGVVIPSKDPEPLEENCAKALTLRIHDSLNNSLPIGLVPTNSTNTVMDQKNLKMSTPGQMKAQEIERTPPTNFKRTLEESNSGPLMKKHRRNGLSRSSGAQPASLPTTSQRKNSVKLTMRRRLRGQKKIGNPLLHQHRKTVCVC
SMILES,Potency [1],Potency [2],outcome [3],outcome [4],Potency [5],Potency [6],Potency [7],max response [8] [%],Potency [9]
COCCc1ccc(OCC2CO2)cc1 (stereo unspecified),inactive,inactive,inactive,inactive,inactive,inactive,–,–,–
COc1cc(S(N)(=O)=O)cc(C(=O)O)c1OC,inactive,inactive,inactive,inactive,inactive,–,–,–,–
CC(=O)O[C@@H]1CC2C3CCc4cc(OC(=O)c5ccccc5)ccc4C3CCC2(C)[C@H]1OC(C)=O (stereo partly specified),inactive,inactive,inactive,inactive,inactive,–,–,–,–
O=C(NO)c1ccccc1,inactive,inactive,inactive,inactive,inactive,–,inactive,2.69,inactive
Fc1ccc(C(c2ccc(F)cc2)N2CCNCC2)cc1,inactive,inactive,inactive,inactive,inactive,–,inactive,–,inactive
CC[C@@H]([C@H](C)O)n1ncn(-c2ccc(N3CCN(c4ccc(OC[C@@H]5CO[C@@](Cn6cncn6)(c6ccc(F)cc6F)C5)cc4)CC3)cc2)c1=O,inactive,inactive,inactive,inactive,inactive,inactive,–,–,–
Cc1nc2n(c(=O)c1CCN1CCC(C(=O)c3ccc(F)cc3)CC1)CCS2,inactive,inactive,inactive,inactive,inactive,–,inactive,-14.5,inactive
C[C@@H](C1=C(CCN(C)C)Cc2ccccc21)c1ccccn1,inactive,inactive,inactive,inactive,inactive,–,–,–,–
CC(C)=CCC/C(C)=C/CC/C(C)=C/C(=O)OCC(=O)[C@@]1(O)CC[C@H]2[C@@H]3CCC4=CC(=O)C=C[C@]4(C)[C@H]3[C@@H](O)C[C@@]21C,inactive,inactive,inactive,inactive,inactive,inactive,–,–,–
CCCN(CCC)C(=O)C(CCC(=O)OCCCN1CCN(CCOC(=O)Cc2c(C)n(C(=O)c3ccc(Cl)cc3)c3ccc(OC)cc23)CC1)NC(=O)c1ccccc1 (stereo unspecified),inactive,inactive,inactive,inactive,inactive,–,–,–,–
C=CCNc1nc(NCC=C)nc(N2CCN(C(c3ccc(F)cc3)c3ccc(F)cc3)CC2)n1,inactive,inactive,inactive,inactive,inactive,–,–,26.9,inactive
Cc1onc(-c2ccccc2)c1C(=O)Cl,inactive,inactive,inactive,inactive,inactive,–,inactive,–,inactive
CC(C)(C)c1cc(C=O)cc(C(C)(C)C)c1O,inactive,inactive,inactive,inactive,inactive,–,–,–,–
C[C@H](N)C(=O)N[C@@H](C)C(=O)NC1[C@H]2CN(c3nc4c(cc3F)c(=O)c(C(=O)O)cn4-c3ccc(F)cc3F)C[C@@H]12 (stereo partly specified),inactive,inactive,inactive,inactive,inactive,–,–,-5.88,inactive
CCOC(=O)N1CCC(Nc2ccc(Cl)cc2N)CC1,inactive,inactive,inactive,inactive,inactive,–,–,-17.4,–
CN1N=C(C(N)=O)CCC1=O,inactive,inactive,inactive,inactive,inactive,inactive,–,–,–
CC(C)OC(=O)c1cc2c(OCC(O)CNC(C)(C)C)cccc2[nH]1 (stereo unspecified),inactive,inactive,inactive,inactive,inactive,–,–,-12.8,inactive
O=C1CC(c2ccc(Cl)cc2)CC(=O)N1,inactive,inactive,inactive,inactive,inactive,–,inactive,1.98,inactive
CCOC(=O)C(=O)CCCCCCl,inactive,inactive,inactive,inactive,inactive,inactive,–,–,–
Cc1cc(C(C)(C)C)c(O)c(C(C)(C)C)c1,inactive,inactive,inactive,inactive,inactive,inactive,–,–,inactive
CCCC(=O)O[C@]1(C(=O)CC)CC[C@H]2[C@@H]3CCC4=CC(=O)CC[C@]4(C)[C@H]3[C@@H](O)C[C@@]21C,inactive,inactive,inactive,inactive,inactive,inactive,–,–,inactive
CCCC(=O)O[C@]1(C(=O)CCl)[C@@H](C)C[C@H]2[C@@H]3CCC4=CC(=O)C=C[C@]4(C)[C@@]3(F)C(=O)C[C@@]21C,inactive,inactive,inactive,inactive,inactive,inactive,–,–,–
CCCCC(O)/C=C(C)/C=C/C=C/C(=O)N1CCCC1=O (stereo unspecified),inactive,inactive,inactive,inactive,inactive,inactive,–,–,inactive
O=C(OCCN1CCOCC1)c1cccnc1Nc1cccc(C(F)(F)F)c1,inactive,inactive,inactive,inactive,inactive,inactive,–,–,–
CCNC(=O)[C@@H]1CCCN1C(=O)[C@H](CCCN=C(N)N)NC(=O)[C@H](CC(C)C)NC(=O)CNC(=O)[C@H](Cc1ccc(O)cc1)NC(=O)[C@H](CO)NC(=O)[C@H](Cc1c[nH]c2ccccc12)NC(=O)[C@H](Cc1cnc[nH]1)NC(=O)[C@@H]1CCC(=O)N1 ([pGlu]HWSYGLRP-NHEt),inactive,inactive,inactive,inactive,inactive,inactive,–,–,inactive
O=C1Cc2cc(Cl)ccc2N1,inactive,inactive,inactive,inactive,inactive,inactive,–,–,inactive
C#CC(C)(CC)OC(=O)c1ccccc1C(=O)O (stereo unspecified),inactive,inactive,inactive,inactive,inactive,inactive,–,–,inactive

SMILES,Potency [1],Potency [2],outcome [3],outcome [4],Potency [5],Potency [6],Potency [7],max response [8] [%],Potency [9]
CCOC(=O)C(=O)c1csc(NC=O)n1,inactive,inactive,inactive,inactive,inactive,inactive,–,–,inactive
COc1ccc2nc(SCc3ncc(C)c(OC)c3C)[nH]c2c1,inactive,inactive,inactive,inactive,inactive,inactive,–,–,inactive
CC[C@@]1(O)C(=O)OCc2c1cc1n(c2=O)Cc2c-1nc1ccccc1c2/C=N/OC(C)(C)C,0.745 µM (active),inactive,inactive,inactive,inactive,inactive,–,–,–
Cc1c(N)cccc1C(F)(F)F,inactive,inactive,inactive,inactive,inactive,inactive,–,–,inactive
Cc1cccc(C)c1NC(=O)c1ccc(N)cc1,inactive,inactive,inactive,inactive,inactive,inactive,–,–,inactive
CC1CCCCN1CCCOC(=O)c1ccc(OC2CCCCC2)cc1 (stereo unspecified),inactive,inactive,inactive,inactive,inactive,inactive,–,–,–
CCC(C(=O)NC(=O)NC(C)=O)c1ccccc1 (stereo unspecified),inactive,inactive,inactive,inactive,inactive,inactive,–,–,inactive
C=C(C)C(=O)OCC(O)CO (stereo unspecified),inactive,inactive,inactive,inactive,inactive,inactive,–,–,inactive
CCC(=O)Oc1ccc2c(c1)CC[C@@H]1[C@@H]2CC[C@@]2(C)[C@H]1C[C@@H](OC(=O)CC)[C@@H]2OC(=O)CC,inactive,inactive,inactive,inactive,inactive,inactive,–,–,inactive
CC(C)CCCC(C)NCCC(C)C (stereo unspecified),inactive,inactive,inactive,inactive,inactive,inactive,–,–,–
CC(=O)OC/C=C(C)/C=C/C=C(C)/C=C/C1=C(C)CCCC1(C)C,inactive,inactive,inactive,inactive,inactive,inactive,–,–,inactive
CCN(CC)C(=O)C1CN2CCc3cc(OC)c(OC)cc3C2CC1OC(C)=O (stereo unspecified),inactive,inactive,inactive,inactive,inactive,inactive,–,–,inactive
CO[C@@]1(NC(=O)CSC[C@@H](N)C(=O)O)C(=O)N2C(C(=O)O)=C(CSc3nnnn3C)CS[C@@H]21,inactive,inactive,inactive,inactive,inactive,inactive,–,–,–
COCCOCC(OC)OC,inactive,inactive,inactive,inactive,inactive,inactive,–,–,inactive
CC(C)Cc1ccc(C(C)C(=O)OCc2ccccn2)cc1 (stereo unspecified),inactive,inactive,inactive,inactive,inactive,inactive,–,–,–
OC1(c2ccccc2)CCNCC1,inactive,inactive,inactive,inactive,inactive,inactive,–,–,inactive
COCCc1ccccn1,inactive,inactive,inactive,inactive,inactive,inactive,–,–,–
COc1ccccc1OCC1CNC(=O)O1 (stereo unspecified),inactive,inactive,inactive,inactive,inactive,inactive,–,–,–
CC(C)=CCNc1ncnc2c1ncn2[C@@H]1O[C@H](CO)[C@@H](O)[C@H]1O,7.45 µM (active),inactive,inactive,inactive,inactive,inactive,–,–,–
O=c1[nH]c2ccccc2c(=O)n1CCCl,inactive,inactive,inactive,inactive,inactive,inactive,–,–,–
O=C(OCC1(COC(=O)c2cccnc2)CCCC(COC(=O)c2cccnc2)(COC(=O)c2cccnc2)C1O)c1cccnc1,inactive,inactive,inactive,inactive,inactive,inactive,–,–,inactive
CCOC(=O)NNc1nncc2ccccc12,inactive,inactive,inactive,inactive,inactive,inactive,–,–,inactive
O=C(CS(=O)Cc1ccco1)NC/C=C\COc1cc(CN2CCCCC2)ccn1 (stereo unspecified),inactive,inactive,inactive,inactive,inactive,inactive,–,–,–
Nc1ccc(C(=O)N2CC3CC(CN(Cc4ccccc4)C3)C2)cc1,inactive,inactive,inactive,inactive,inactive,inactive,–,–,–
N#Cc1cc(NC(=O)C(=O)O)c(Cl)c(NC(=O)C(=O)O)c1,inactive,inactive,inactive,inactive,inactive,inactive,–,–,–
CCNC(=O)NCCCOc1cccc(CN2CCCCC2)c1,inactive,inactive,inactive,inactive,inactive,inactive,–,–,inactive
O=C(O)CNC(=O)CNC(=O)CNC(=O)CSC(=O)c1ccccc1,inactive,inactive,inactive,inactive,inactive,inactive,–,–,inactive
